According to PubChem BioAssay (Tox21):
Records with an inconclusive call do not appear. The source made the active and inactive calls. Unless noted, calls come from the whole dose curve; as a rule, active = well fitted curve in the direction sought with a large enough effect in the repeat runs; inconclusive = weak or mixed curves; inactive = no such curve, though single readings can be large; an effect the other way counts as inactive or inconclusive.

Columns and labels:
[1] = qHTS assay for small molecule agonists of the p53 signaling pathway (AID 651631; calls by dose curve; note: nearly all actives have a fitted effect of over 15% in size)
How it was run: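 Fluorescence intensity from cleaved LiveBLAzer B/G substrate (2 h, room temperature) served as the signal. Beforehand, HCT-116 reporter cells bearing p53 response elements were treated 16 h at 37 °C with DMSO-dissolved compounds.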

[2] = qHTS assay for small molecules that induce genotoxicity in human embryonic kidney cells expressing luciferase-tagged ATAD5 (AID 651632); note: nearly all actives have a fitted effect of over 15% in size
How it was run: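 HEK293T cells carrying a luciferase reporter tagged to ATAD5 were exposed to compound or DMSO vehicle for 16 hr at 37C, 5% CO2. Amplite was added, and after 30 min at room temperature luciferase activity was read as a marker of ATAD5 induction.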

[3] = qHTS assay for small molecule agonists of the p53 signaling pathway - cell viability (AID 651633; calls by dose curve;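 note: p53RE-bla HCT reporter cells with a stable beta-lactamase p53 reporter; series mostly up to about 83 µM; nearly all actives have a fitted effect of over 30% in size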)
How it was run: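 Viability counter-read: CellTiter-Glo luminescence (30 min, room temperature) in the same p53RE-bla plates. These plates had been exposed to compounds for 16 h at 37 C.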

[4] = qHTS assay for small molecules that induce genotoxicity in human embryonic kidney cells expressing luciferase-tagged ATAD5 - cell viability (AID 651634; calls by dose curve; note: nearly all actives have a fitted effect of over 25% in size)
How it was run: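 HEK293T cells expressing luciferase-tagged ATAD5 were exposed to compound or DMSO for 15.5 hr at 37C, 5% CO2. Viability was then read as live-cell protease activity by CellTiter-Fluor fluorescence after 30 min at 37C.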

[5] = qHTS assay for small molecule disruptors of the mitochondrial membrane potential - cell viability (AID 720634; calls by dose curve;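 note: human HepG2 liver cancer cells; series mostly up to about 83 µM; nearly all actives have a fitted effect of over 20% in size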)
How it was run: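 HepG2 cells seeded overnight at 37 C, then exposed to compound or DMSO for 1 hr at 37 C, 5% CO2. m-MPI dye added, then CellTiter-Glo for 30 min at room temperature; viability read as ATP luminescence.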

[6] = qHTS assay to test for compound auto fluorescence at 590 nm (red) in HepG2 cells (AID 720674)
How it was run: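 Red autofluorescence (Ex/Em 540/590 nm, Rose Bengal sodium equivalents) was measured in HepG2 cells, 2,000 per well in MEM plus 10% FBS, plated overnight at 37 C. Readings were taken 1 hr after adding 23 nL compound or DMSO, at 37 C and 5% CO2.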

[7] = qHTS assay to test for compound auto fluorescence at 535 nm (green) in HepG2 cells (AID 720675)
[8] = qHTS assay to test for compound auto fluorescence at 460 nm (blue) in HEK293 cells (AID 720678)
How it was run: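 After cell attachment (4-5 hr, 37C), compounds were pinned onto HEK293 monolayers in 10% dialyzed FBS medium. The blue channel (405/460 nm) was read following overnight culture. Equivalency was calculated against triamterene.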

[9] = qHTS assay to test for compound auto fluorescence at 590 nm (red) in HEK293 cells (AID 720679)
How it was run: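 Plates of HEK293 cells (10% dialyzed FBS) are treated with 23 nL compound or DMSO vehicle after a 4-5 hr attachment period, incubated overnight at 37C, and read for red fluorescence at 540/590nm.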

[10] = qHTS assay to test for compound auto fluorescence at 535 nm (green) in HEK293 cells (AID 720680)
[11] = qHTS assay to test for compound auto fluorescence at 460 nm (blue) in HEK293 cell free culture (AID 720681)
How it was run: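 Blue fluorescence (Ex 405/Em 460 nm, triamterene-equivalent) was read immediately after pin transfer of compound or DMSO into medium (DMEM, 10% FBS) without cells.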

[12] = qHTS assay to test for compound auto fluorescence at 590 nm (red) in HEK293 cell free culture (AID 720683)
How it was run: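 Red-channel autofluorescence of compounds in culture medium (DMEM, 10% FBS), no cells, measured at 540/590 nm. Rose Bengal sodium is the reference fluorophore for equivalence.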

[13] = qHTS assay to test for compound auto fluorescence at 590 nm (red) in HepG2 cell free culture (AID 720684)
How it was run: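 Steps: dispense MEM/10% FBS medium, no cells; pin compound or DMSO vehicle; read red channel, Ex/Em 540/590 nm. Output given as Rose Bengal sodium equivalents.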

[14] = qHTS assay to test for compound auto fluorescence at 460 nm (blue) in HepG2 cell free culture (AID 720685)
How it was run: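 Compound (23 nL) or DMSO pinned into cell-free MEM with 10% FBS; blue fluorescence read at 405/460 nm excitation/emission, expressed as auto-fluorescence equivalency to triamterene.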

[15] = qHTS assay to test for compound auto fluorescence at 535 nm (green) in HepG2 cell free culture (AID 720686)
[16] = qHTS assay to test for compound auto fluorescence at 460 nm (blue) in HepG2 cells (AID 720687)
How it was run: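 Blue-channel autofluorescence (Ex/Em 405/460 nm, triamterene-equivalent) was measured after 1 hr compound exposure at 37 C, 5% CO2. Cells were HepG2, plated overnight at 37 C in MEM plus 10% FBS.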

[17] = biological target: Glucocorticoid receptor (Homo sapiens) (UniProt P04150); experiment: qHTS assay to identify small molecule agonists of the glucocorticoid receptor (GR) signaling pathway (AID 720691; active = well fitted activation curve with a large enough effect in the signal ratio in the repeat runs, not every such curve was filed as active; the % refers to the signal ratio)
How it was run: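 GR-bla HeLa cells (beta-lactamase reporter under glucocorticoid response element) were plated 4 h at 37 C/5% CO2, given compounds in DMSO, and incubated 18 h at 37 C. LiveBLAzer B/G FRET substrate was added for 2 h at room temperature, then fluorescence intensity read.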

[18] = biological target: Glucocorticoid receptor (Homo sapiens) (UniProt P04150); experiment: qHTS assay to identify small molecule antagonists of the glucocorticoid receptor (GR) signaling pathway (AID 720692; active = well fitted inhibition curve with a large enough effect in the signal ratio in the repeat runs, not every such curve was filed as active; the % refers to the signal ratio)
How it was run: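 GR-bla HeLa cells (beta-lactamase reporter under glucocorticoid response element) were pre-plated 4 h at 37 C, treated with compounds plus 5 nM dexamethasone (final) for 18 h, then read by LiveBLAzer B/G FRET fluorescence after 2 h.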

[19] = qHTS assay to test for compound auto fluorescence at 535 nm (green) in HEK293 cell free culture (AID 720682)
How it was run: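 Intrinsic compound fluorescence is measured in culture medium containing 10% FBS, with excitation at 485 nm and detection at 535 nm, referenced to fluorescein.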

[20] = qHTS assay for small molecule disruptors of the mitochondrial membrane potential (AID 720635); note: potency is the fitted concentration of half-maximal effect
How it was run: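 Mitochondrial membrane potential tracked with Mito-MPS dye, red aggregates (ex 540/em 590 nm) against green monomers (ex 490/em 535 nm). Compound treatment 1 hr at 37C, dye 30 min in HepG2.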
% is set by controls: 0 for no effect and ±100 for the full control effect.

Sequence of Glucocorticoid receptor (Homo sapiens) (P04150 whole entry, looked up): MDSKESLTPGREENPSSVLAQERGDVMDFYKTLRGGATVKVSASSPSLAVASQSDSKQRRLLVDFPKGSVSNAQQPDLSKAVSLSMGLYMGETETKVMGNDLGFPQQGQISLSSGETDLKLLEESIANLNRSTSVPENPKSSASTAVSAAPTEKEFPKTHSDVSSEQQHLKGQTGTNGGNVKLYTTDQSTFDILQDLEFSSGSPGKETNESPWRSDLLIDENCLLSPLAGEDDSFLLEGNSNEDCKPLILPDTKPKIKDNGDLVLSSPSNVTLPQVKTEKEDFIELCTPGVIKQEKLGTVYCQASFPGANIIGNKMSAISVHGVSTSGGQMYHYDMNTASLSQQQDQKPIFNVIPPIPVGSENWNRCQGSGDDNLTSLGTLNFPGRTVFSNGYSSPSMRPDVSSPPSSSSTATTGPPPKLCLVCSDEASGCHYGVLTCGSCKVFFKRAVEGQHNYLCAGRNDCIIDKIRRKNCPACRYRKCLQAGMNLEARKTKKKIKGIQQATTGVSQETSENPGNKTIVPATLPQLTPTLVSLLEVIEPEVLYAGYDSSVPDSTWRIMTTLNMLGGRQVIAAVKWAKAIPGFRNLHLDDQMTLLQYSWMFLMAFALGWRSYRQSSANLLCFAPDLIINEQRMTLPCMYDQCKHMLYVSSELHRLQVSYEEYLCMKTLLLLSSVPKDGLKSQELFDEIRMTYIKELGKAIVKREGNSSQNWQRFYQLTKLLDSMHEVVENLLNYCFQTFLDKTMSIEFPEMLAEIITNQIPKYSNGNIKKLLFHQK

CC(Cc1ccccc1)NCc1ccccc1Cl (stereo not given)
inactive: Potency [1] | Potency [2] | Potency [3] | Potency [4] | Potency [5] | outcome [6] | outcome [7] | outcome [8] | outcome [9] | outcome [10] | outcome [11] | outcome [12] | outcome [13] | outcome [14] | outcome [15] | outcome [16] | Potency [17] | Potency [18]

COc1cc(C[C@@H](C)N)c(OC)cc1Br
inactive: Potency [1] | Potency [2] | Potency [3] | Potency [4] | Potency [5] | outcome [6] | outcome [7] | outcome [8] | outcome [9] | outcome [10] | outcome [19] | outcome [12] | outcome [13] | outcome [14] | outcome [15] | outcome [16]

CC[N+]1(C)CCCC(OC(=O)C(O)(c2ccccc2)c2ccccc2)C1 (stereo not given)
inactive: Potency [1] | Potency [2] | Potency [3] | Potency [4] | Potency [20] | outcome [6] | outcome [7] | outcome [8] | outcome [9] | outcome [10] | outcome [11] | outcome [12] | outcome [13] | outcome [14] | outcome [15] | outcome [16] | Potency [17] | Potency [18]

CCCN(CCC)c1c([N+](=O)[O-])cc(C(C)C)cc1[N+](=O)[O-]
inactive: Potency [1] | Potency [2] | Potency [3] | Potency [4] | Potency [5] | outcome [6] | outcome [7] | outcome [8] | outcome [9] | outcome [10] | outcome [19] | outcome [12] | outcome [13] | outcome [14] | outcome [15] | outcome [16]
active: Potency [20] 12.2 µM

CCSCc1ccccc1OC(=O)NC
inactive: Potency [1] | Potency [2] | Potency [3] | Potency [4] | Potency [5] | outcome [6] | outcome [7] | outcome [8] | outcome [9] | outcome [10] | outcome [12] | outcome [13] | outcome [14] | outcome [15] | outcome [16] | Potency [17]

O=C(O)c1cc(I)cc(I)c1I
inactive: Potency [1] | Potency [2] | Potency [3] | Potency [4] | Potency [20] | outcome [6] | outcome [7] | outcome [8] | outcome [9] | outcome [10] | outcome [19] | outcome [12] | outcome [13] | outcome [14] | outcome [15] | outcome [16] | Potency [17] | Potency [18]

CN[C@@H](C)[C@H](O)c1ccccc1
inactive: Potency [1] | Potency [2] | Potency [3] | Potency [4] | Potency [5] | Potency [20] | outcome [6] | outcome [7] | outcome [8] | outcome [9] | outcome [10] | outcome [11] | outcome [12] | outcome [13] | outcome [14] | outcome [15] | outcome [16] | Potency [17] | Potency [18]

CCOC(=O)C1OC1(C)c1ccccc1 (stereo not given)
inactive: Potency [1] | Potency [2] | Potency [3] | Potency [4] | Potency [5] | Potency [20] | outcome [6] | outcome [7] | outcome [8] | outcome [9] | outcome [10] | outcome [11] | outcome [19] | outcome [12] | outcome [13] | outcome [14] | outcome [15] | outcome [16] | Potency [17] | Potency [18]

CCOC(=O)c1cncn1C(C)c1ccccc1 (stereo not given)
inactive: Potency [1] | Potency [2] | Potency [3] | Potency [4] | Potency [5] | fluorescence, relative to Rose Bengal [6] -0.315% [at 18.6 µM] | fluorescence, % of fluorescein control [7] 0.021% [at 18.6 µM] | fluorescence, % of triamterene [8] -0.152% [at 18.6 µM] | fluorescence, % of fluorescent control [9] 0.134% [at 18.6 µM] | fluorescence, % of fluorescein [10] -0.183% [at 18.6 µM] | fluorescence, % of fluorescent control [11] -0.0565% [at 18.6 µM] | activity change [19] -0.219% [at 18.6 µM] | fluorescence, % of fluorescent control [12] 0.175% [at 18.6 µM] | fluorescence, % of Rose Bengal [13] 0.117% [at 18.6 µM] | fluorescence, % of fluorescent control [14] -0.0673% [at 18.6 µM] | fluorescence, % of fluorescein control [15] 0.0291% [at 18.6 µM] | fluorescence, % of fluorescent control [16] 0.278% [at 18.6 µM] | Potency [17]

CCOc1cccc(C2(N3CCN(c4ccccc4)CC3)CCC(C)CC2)c1 (stereo not given)
inactive: Potency [1] | Potency [2] | Potency [3] | Potency [4] | Potency [5] | Potency [20] | outcome [6] | outcome [7] | outcome [8] | outcome [9] | outcome [10] | outcome [11] | outcome [19] | outcome [12] | outcome [13] | outcome [14] | outcome [15] | outcome [16] | Potency [17] | Potency [18]

COc1ccc2c(c1OC)C(=O)O[C@H]2[C@@H]1c2cc3c(cc2CCN1C)OCO3
inactive: Potency [1] | Potency [2] | Potency [3] | Potency [4] | Potency [5] | Potency [20] | outcome [6] | outcome [7] | outcome [9] | outcome [10] | outcome [11] | outcome [19] | outcome [12] | outcome [13] | outcome [14] | outcome [15] | outcome [16]

CCOP(=S)(OCC)SCSc1cc(Cl)ccc1Cl
inactive: Potency [1] | Potency [2] | Potency [3] | Potency [4] | Potency [5] | outcome [6] | outcome [7] | outcome [9] | outcome [10] | outcome [11] | outcome [19] | outcome [12] | outcome [13] | outcome [14] | outcome [15] | outcome [16] | Potency [17]

CCCCOC(=O)CCC(=O)OCCCC
inactive: Potency [1] | Potency [2] | Potency [3] | Potency [4] | Potency [5] | Potency [20] | outcome [6] | outcome [7] | outcome [8] | outcome [9] | outcome [10] | outcome [11] | outcome [19] | outcome [12] | outcome [14] | outcome [15] | outcome [16]

CN1CC[C@]23c4c5ccc(O)c4O[C@H]2[C@@H](O)CC[C@H]3[C@H]1C5
inactive: Potency [1] | Potency [2] | Potency [3] | Potency [4] | Potency [5] | Potency [20] | outcome [6] | outcome [7] | outcome [8] | outcome [9] | outcome [10] | outcome [11] | outcome [12] | outcome [13] | outcome [14] | outcome [15] | outcome [16] | Potency [17] | Potency [18]

CN(C)C(=O)Nc1cccc(OC(=O)NC(C)(C)C)c1
inactive: Potency [1] | Potency [2] | Potency [3] | Potency [4] | Potency [5] | Potency [20] | outcome [6] | outcome [7] | outcome [8] | outcome [9] | outcome [10] | outcome [11] | outcome [19] | outcome [12] | outcome [13] | outcome [14] | outcome [15] | outcome [16] | Potency [17] | Potency [18]
